Screening results (PubChem BioAssay)
TRHR enhancer = qHTS for Small Molecule Agonists and Allosteric Enhancers of Human TRH Receptor: Primary Screen for Enhancers; TRHR cells, fluo-8 calcium fluorescence, EC20 TRH enhancement; enhancement, % at 2 µM; 0.66% of 360,000 active; AID 493056, 2011; Thyrotropin-releasing hormone receptor (Homo sapiens), P34981; in the data active means enhancement above about 30%
Target sequence (P34981 whole entry, looked up): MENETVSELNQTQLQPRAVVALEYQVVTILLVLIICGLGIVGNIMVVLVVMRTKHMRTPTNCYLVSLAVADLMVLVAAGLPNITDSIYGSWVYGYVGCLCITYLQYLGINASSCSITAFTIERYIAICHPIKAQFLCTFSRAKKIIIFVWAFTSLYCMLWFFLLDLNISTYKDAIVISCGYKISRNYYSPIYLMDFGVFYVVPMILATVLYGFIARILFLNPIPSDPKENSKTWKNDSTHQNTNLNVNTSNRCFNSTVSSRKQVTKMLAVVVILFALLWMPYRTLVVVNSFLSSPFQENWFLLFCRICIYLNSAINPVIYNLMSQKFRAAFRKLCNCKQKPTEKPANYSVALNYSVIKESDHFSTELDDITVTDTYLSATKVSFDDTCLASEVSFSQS
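Enhancer read-out: after compound pinning and an initial kinetic agonist-mode read, an EC20 of TRH (10 nM final) was injected and fluo-8 calcium signal (Ex 480/Em 530) followed at 1 s/cycle for 100 cycles in TRHR-expressing cells.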
D1 potentiator = Potentiators of Human D1 Dopamine Receptor: qHTS; HEK293 TREx D1 cells, calcium flux, dopamine EC20 potentiation; 0.036% of 360,000 active; potentiation, % at 10 µM; in the data active means potentiation above about 30%
D1 agonist = Allosteric Agonists of the Human D1 Dopamine Receptor: qHTS. D(1A) dopamine receptor (Homo sapiens), P21728. HEK293 T-REx D1 cells, calcium flux, agonist mode. activation, % at 2 µM. 1% of 360,000 active. AID 504660, 2011
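Agonism was scored from calcium flux recorded over 180 s (1 read/s) after pintool compound addition, following a 10-cycle baseline. Cells were inducible force-coupled HEK293 TREx D1, plated overnight at 30 C and loaded with no-wash calcium dye.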
TRHR ag = qHTS for Small Molecule Agonists and Allosteric Enhancers of Human TRH Receptor: Primary Screen for Agonists. Thyrotropin-releasing hormone receptor (Homo sapiens), P34981. TRHR cells, calcium flux fluo-8, FDSS agonist mode. activation, % at 2 µM. 0.18% of 360,000 active. AID 493084, 2011
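In this calcium-flux screen, cells bearing human TRHR are dye-loaded with fluo-8, baselined for 10 cycles, then exposed to library compounds; positive kinetic calcium responses during the agonist phase mark hits, with TRH as control.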
D1 antag = Antagonist of Human D 1 Dopamine Receptor: qHTS; D(1A) dopamine receptor (Homo sapiens), P21728; AID 504652, 2011; 3.2% of 360,000 active; HEK293 TREx D1 cells, calcium flux, dopamine EC80; active compounds read low; activity change, negative = inhibition, % at 10 µM; in the data active means activity change below about -30%
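Kinetic fluorescence of a calcium dye serves as the read-out. D1-expressing Hek293 Trex cells, induced overnight at 30 C, are exposed to compound for 180 s before an EC80 dopamine addition, then read 180 s further.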
Numbers stand for hits; . = inactive; / = no result given. Shown are actives, neighbours in structure and some others; about 4.6% of the full set was active somewhere. Unless noted, no stated cut-off is given here; in the data, active means activation above about 30%; inactive means the rest.

SMILES	TRHR enhancer	D1 potentiator	D1 agonist	TRHR ag	D1 antag
CCc1ccc(C(CNC(=O)c2ccc3c(=O)n(-c4ccccc4F)c(=S)[nH]c3c2)N(C)C)cc1 (configuration not stated)	.	.	.	.	.
COc1ccc(OCCn2c(C(C)Oc3ccccc3)nc3ccccc32)cc1 (configuration not stated)	.	.	.	.	.
CC(=O)Nc1ccc(NC(=O)C(C)OC(=O)c2ccc(-n3cnnn3)cc2)cc1 (configuration not stated)	.	.	.	.	.
COc1ccc(NS(=O)(=O)c2ccc(NC(=O)c3ccccn3)cc2)cc1	.	.	.	.	-39.5
COc1cccc(-n2nnc3c(=O)n(C/C=C/c4ccccc4)cnc32)c1	.	.	.	.	-41.3
O=C(CCC(=O)N1CCCC1)Nc1ccc(Cl)c(Cl)c1	.	.	.	.	-33
COc1cc2[nH]c(=O)n(CCCC(=O)NCc3ccc(Cl)cc3)c(=O)c2cc1OC	.	.	.	.	.
COc1ccc(C(=O)N2CCCC(CCC(=O)NCc3ccccc3F)C2)c(OC)n1 (configuration not stated)	.	.	.	.	.
Cc1ccc(NC(=O)CCCOc2ccccc2)cc1S(=O)(=O)N1CCOCC1	.	.	.	.	-52.9
CS(=O)(=O)N1CCc2cc(S(=O)(=O)NCc3ccccc3Cl)ccc21	.	.	.	.	-100.6
Cc1cc2c(s1)c1cnn(Cc3cc(C(F)(F)F)ccc3F)c(=O)c1n2C	.	.	.	.	.
O=C(CCc1nc2ccccc2c(=O)[nH]1)Nc1ccc(N2CCCCC2)cc1	.	.	.	.	.
Cc1ccc(C(=O)NCCNS(=O)(=O)c2ccccc2)cn1	39	.	.	.	.
O=S(=O)(NCc1ccc(F)cc1)c1ccc(Br)cc1Br	.	.	.	.	-32.2
O=C(COC(=O)c1ccc(O)cc1)Nc1ncc(Cl)cc1Cl	.	.	.	.	.
CCc1nn2c(=O)cc(COC(=O)c3cccc(NC(=O)c4cccs4)c3)nc2s1	.	.	.	.	.
CC(C)(C)n1nc2c(c1NC(=O)c1ccccc1)CS(=O)(=O)C2	.	.	.	.	-41
COc1ccc(-c2noc(CC(=O)Nc3ccc(Br)cc3C)n2)cc1	.	.	.	.	.
CC(OC(=O)Cc1c[nH]c2ccccc12)C(=O)NC1CCCCC1C (configuration not stated)	.	.	.	.	-31
CC(NC(=O)/C(=C/c1ccc2c(c1)OCO2)NC(=O)c1cccc([N+](=O)[O-])c1)C(=O)O (configuration not stated)	.	.	.	.	.
CCCCn1c(CN2CCN(c3cccc(Cl)c3)CC2)nc2c1c(=O)n(C)c(=O)n2C	.	.	.	.	-31.4
CCCN(c1ccccc1F)S(=O)(=O)c1cc(-c2cc(C)no2)ccc1OC	.	.	.	.	-46.4
Cc1cc(C)n(-c2ccc(C(=O)Nc3cccc(S(=O)(=O)N(C)C)c3)cc2)n1	.	.	.	.	.
CNS(=O)(=O)c1ccc(Oc2ccc(S(=O)(=O)NC)cc2)cc1	.	.	.	.	-44
C/C(=N\NC(=O)c1nnn(-c2nonc2N)c1-c1ccccc1)c1ccco1	.	.	66	.	.
SMILES	TRHR enhancer	D1 potentiator	D1 agonist	TRHR ag	D1 antag
CCOc1ccc2oc(C(=O)NNC(=O)c3csc(N4CCOCC4)n3)c(C)c2c1	.	.	.	.	-38.4
Cc1nn(-c2ccccc2)c2sc(C(=O)Nc3cccc(Cl)c3)cc12	.	.	.	.	.
CCCCSc1nc(O)cc(=O)n1CC	.	.	38	.	.
COc1cccc(NC(=S)N2CCCN(Cc3ccc(F)cc3)C2)c1	.	.	.	.	-41
Nc1nc(-c2cccs2)c(CC(=O)O)s1	.	.	.	.	-38.4
COc1cc(C(=O)c2ccccc2)c([N+](=O)[O-])cc1OC	.	.	.	.	.
COc1cccc(OCCOc2ccccc2OC(C)C)c1	.	.	.	.	.
Cc1ccc(Cl)cc1N1CCN(C(=O)c2c(C)oc3ncnc(N4CCCCC4)c23)CC1	.	.	.	.	.
CN(C)CCCN(C(=O)c1ccc(C(=O)c2ccccc2)cc1)c1nc2ccc(F)cc2s1	.	.	69.7	.	-32.9
O=C(Nc1ccc2c(c1)OCO2)c1cc2nc(C3CC3)cc(C(F)(F)F)n2n1	.	.	.	.	.
CCOC(=O)c1cnc2c(C)cc(C)cc2c1Nc1cccc(C(=O)O)c1	.	.	.	.	.
CC1CCc2c(cc(-c3ccccc3)n2-c2ccc(C(=O)NC(C)C)cc2)C1 (configuration not stated)	.	.	.	.	-39
CC(OC(=O)CCN=C1NS(=O)(=O)c2ccccc21)C(=O)Nc1ccc(N(C)C)cc1 (configuration not stated)	.	.	.	.	.
OC(CNCCc1ccc(Cl)cc1)COCc1ccco1 (configuration not stated)	.	.	.	.	.
Cc1ccc(S(=O)(=O)N2[C@@H](c3cccc(Cl)c3)C(C(=O)O)=CC[C@H]2c2ccc(C(C)C)cc2)cc1	.	.	.	.	-35
CC(C)[C@H](NC(=O)C1CCN(S(=O)(=O)c2ccccc2)CC1)C(=O)NCc1ccncc1	.	.	.	.	.
Cc1ccc2c(c1)sc1nc(=O)n(-c3ccc(Cl)cc3)c(=O)n12	.	.	.	.	.
FC(F)(F)c1ccc(C2=Nc3ccccc3NC(c3cccs3)=N2)cc1	.	.	.	.	.
CC(=O)c1ccc(NC(=O)CN2C(=O)COc3ccc(Cl)cc32)cc1	.	.	.	.	.
Cc1ccc(-n2nnc(-c3nc(-c4cccs4)no3)c2N)cc1C	.	.	.	.	.
COc1ccc(NC(=O)NC2CCCc3ccccc32)cc1 (configuration not stated)	.	.	.	.	-43
COc1ccc(OC)c(CCNC(=O)CS(=O)(=O)Cc2nc(-c3cccc(Cl)c3)oc2C)c1	.	.	.	.	.
CCOc1cc(CNC(=O)c2ccccc2NC(=O)c2nsc3ccccc23)ccc1OC	.	.	.	.	.
CC(C)c1ccc(/C=C2\SC(=S)N(CC(=O)NCCCN3CCOCC3)C2=O)cc1	.	.	.	.	-35
COc1ccccc1NCc1ccc([N+](=O)[O-])s1	.	.	.	.	.
COc1ccc(CCNC(=O)c2ccc3c(c2)ncn3-c2ccc(C(C)C)cc2)cc1OC	.	.	.	.	.
CC(=O)Nc1ccc(S(=O)(=O)NNC(=O)COc2ccc(Cl)cc2Cl)cc1	.	.	.	.	.
